Assays:
Assay in all cases: DAPPL (digital affinity profiling via proximity ligation, sequencing); 10 mM Tris-HCl pH 7.5, 50 mM NaCl, 1 mM DTT, 4% glycerol, room temperature, 30 min; GST-TFs on glutathione beads, 16-mer random dsDNA library, 0.1% formaldehyde crosslink after washing; high values mean tight binding
Conditions in all cases: protein: recombinant; tags: N-terminal GST; dsDNA, one strand shown
FEV = target: T1, FEV (Homo sapiens, UniProt Q99581 1-238)
T1 sequence: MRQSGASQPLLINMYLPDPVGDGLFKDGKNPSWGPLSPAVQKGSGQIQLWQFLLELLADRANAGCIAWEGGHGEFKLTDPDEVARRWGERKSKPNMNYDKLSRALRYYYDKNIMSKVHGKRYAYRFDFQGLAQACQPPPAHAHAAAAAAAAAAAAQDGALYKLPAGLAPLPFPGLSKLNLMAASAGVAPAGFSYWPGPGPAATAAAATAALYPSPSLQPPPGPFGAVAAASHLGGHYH
Method in brief: (§1)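 Binding signal is given per hexamer as its read frequency for a factor divided by its frequency in the tag-only sample. GST-fused human transcription factors were expressed in yeast, captured on glutathione beads, barcoded with DNA and pooled with that sample, then incubated with 200 nmole of a 16-mer random double-stranded DNA library in Tris/NaCl/DTT/glycerol buffer for 30 min at room temperature. The pools were then washed, crosslinked, proximity-ligated, amplified by PCR and sequenced on an Illumina NextSeq500.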

ETV5 = ETV5 (Homo sapiens, UniProt P41161 1-510)
Method in brief: as §1

SPIC = target: T2, SPIC (Homo sapiens, UniProt Q8N5J4 1-248)
T2 sequence: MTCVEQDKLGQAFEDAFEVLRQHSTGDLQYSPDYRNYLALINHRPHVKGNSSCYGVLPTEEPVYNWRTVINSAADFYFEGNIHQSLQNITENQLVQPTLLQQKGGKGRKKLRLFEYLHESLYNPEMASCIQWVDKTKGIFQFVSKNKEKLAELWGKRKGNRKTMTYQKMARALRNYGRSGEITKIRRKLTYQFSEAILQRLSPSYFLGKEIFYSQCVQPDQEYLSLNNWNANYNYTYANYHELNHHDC
Method in brief: as §1

ELF4 = ELF4 (Homo sapiens, UniProt Q99607 1-663)
Method in brief: as §1

ELK4 = target: T3, ELK4 (Homo sapiens, UniProt P28324-2 1-405)
T3 sequence: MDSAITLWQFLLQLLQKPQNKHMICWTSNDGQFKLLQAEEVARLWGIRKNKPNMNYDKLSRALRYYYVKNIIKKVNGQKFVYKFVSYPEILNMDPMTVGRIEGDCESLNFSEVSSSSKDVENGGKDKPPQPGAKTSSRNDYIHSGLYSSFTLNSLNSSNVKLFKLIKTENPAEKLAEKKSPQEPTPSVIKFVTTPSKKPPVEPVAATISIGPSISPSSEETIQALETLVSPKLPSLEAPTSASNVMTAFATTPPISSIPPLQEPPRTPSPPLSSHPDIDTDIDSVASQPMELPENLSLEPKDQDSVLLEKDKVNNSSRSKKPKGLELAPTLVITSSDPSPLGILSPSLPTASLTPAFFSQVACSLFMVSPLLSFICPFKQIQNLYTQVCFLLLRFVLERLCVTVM
Method in brief: as §1

ETV2 = target: T4, ETV2 (Homo sapiens, UniProt O00321 1-342)
T4 sequence: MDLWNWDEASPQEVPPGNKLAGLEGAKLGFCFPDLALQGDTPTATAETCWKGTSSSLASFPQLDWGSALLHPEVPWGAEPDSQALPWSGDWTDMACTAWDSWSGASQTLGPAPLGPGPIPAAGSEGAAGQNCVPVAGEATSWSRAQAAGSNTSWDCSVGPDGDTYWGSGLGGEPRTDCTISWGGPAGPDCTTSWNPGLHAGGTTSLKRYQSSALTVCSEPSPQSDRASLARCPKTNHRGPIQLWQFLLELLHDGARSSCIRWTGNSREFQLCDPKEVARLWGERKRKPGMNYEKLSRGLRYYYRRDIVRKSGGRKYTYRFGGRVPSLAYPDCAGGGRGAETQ
Method in brief: as §1

ELF3 = target: T5, ELF3 (Homo sapiens, UniProt P78545 1-371)
T5 sequence: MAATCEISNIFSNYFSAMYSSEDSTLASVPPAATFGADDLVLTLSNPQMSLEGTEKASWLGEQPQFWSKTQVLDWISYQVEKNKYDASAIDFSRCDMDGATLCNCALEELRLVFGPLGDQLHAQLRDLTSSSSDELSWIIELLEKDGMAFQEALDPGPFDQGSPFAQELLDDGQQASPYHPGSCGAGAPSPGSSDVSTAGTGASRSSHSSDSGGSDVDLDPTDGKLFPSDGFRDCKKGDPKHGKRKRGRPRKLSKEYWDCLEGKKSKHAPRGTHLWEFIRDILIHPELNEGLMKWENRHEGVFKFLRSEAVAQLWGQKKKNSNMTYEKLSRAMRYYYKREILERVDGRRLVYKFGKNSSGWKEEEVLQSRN
Method in brief: as §1

ETV1 = ETV1 (Homo sapiens, UniProt P50549 1-477)
Method in brief: as §1

ERF = target: T6, ERF (Homo sapiens, UniProt P50548 1-548)
T6 sequence: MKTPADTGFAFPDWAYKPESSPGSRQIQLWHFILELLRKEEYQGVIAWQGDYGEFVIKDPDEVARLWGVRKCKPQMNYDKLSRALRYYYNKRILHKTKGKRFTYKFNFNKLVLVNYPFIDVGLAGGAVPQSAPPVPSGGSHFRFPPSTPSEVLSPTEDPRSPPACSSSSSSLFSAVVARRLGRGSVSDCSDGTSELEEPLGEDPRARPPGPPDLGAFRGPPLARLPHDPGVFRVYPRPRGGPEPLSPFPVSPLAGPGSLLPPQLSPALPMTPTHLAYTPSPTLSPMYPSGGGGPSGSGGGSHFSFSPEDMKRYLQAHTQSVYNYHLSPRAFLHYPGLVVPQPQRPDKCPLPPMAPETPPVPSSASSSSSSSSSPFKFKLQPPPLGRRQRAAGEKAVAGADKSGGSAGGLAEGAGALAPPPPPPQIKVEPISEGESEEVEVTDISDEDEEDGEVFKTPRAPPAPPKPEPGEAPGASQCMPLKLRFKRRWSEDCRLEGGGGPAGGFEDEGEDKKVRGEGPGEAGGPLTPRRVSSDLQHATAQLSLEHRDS
Method in brief: as §1

ETV3L = target: T7, ETV3L (Homo sapiens, UniProt Q6ZN32 1-361)
T7 sequence: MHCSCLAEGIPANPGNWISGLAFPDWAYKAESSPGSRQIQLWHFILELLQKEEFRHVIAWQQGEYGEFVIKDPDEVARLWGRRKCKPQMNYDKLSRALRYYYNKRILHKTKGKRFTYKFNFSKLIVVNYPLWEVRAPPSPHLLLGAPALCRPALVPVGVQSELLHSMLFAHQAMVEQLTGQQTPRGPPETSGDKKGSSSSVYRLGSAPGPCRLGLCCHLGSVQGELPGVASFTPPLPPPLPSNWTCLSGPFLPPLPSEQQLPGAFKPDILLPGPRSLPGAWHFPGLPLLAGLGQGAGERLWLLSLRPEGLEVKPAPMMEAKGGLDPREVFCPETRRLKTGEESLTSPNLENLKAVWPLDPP
Method in brief: as §1

ETS2 = target: T8, ETS2 (Homo sapiens, UniProt P15036 1-469)
T8 sequence: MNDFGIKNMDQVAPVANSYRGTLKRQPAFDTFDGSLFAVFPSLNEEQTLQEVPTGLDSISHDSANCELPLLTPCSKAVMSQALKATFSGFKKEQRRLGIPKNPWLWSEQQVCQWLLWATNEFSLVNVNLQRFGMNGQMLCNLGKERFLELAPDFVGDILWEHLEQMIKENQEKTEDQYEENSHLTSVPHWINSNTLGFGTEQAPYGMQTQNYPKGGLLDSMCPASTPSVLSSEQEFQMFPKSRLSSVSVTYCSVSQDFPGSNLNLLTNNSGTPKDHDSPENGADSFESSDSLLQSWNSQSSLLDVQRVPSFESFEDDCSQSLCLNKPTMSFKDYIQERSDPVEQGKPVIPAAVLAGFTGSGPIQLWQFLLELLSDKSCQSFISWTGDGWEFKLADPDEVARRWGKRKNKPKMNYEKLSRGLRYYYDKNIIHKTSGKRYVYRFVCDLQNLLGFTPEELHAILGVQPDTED
Method in brief: as §1

SPDEF = target: T9, SPDEF (Homo sapiens, UniProt O95238 1-335)
T9 sequence: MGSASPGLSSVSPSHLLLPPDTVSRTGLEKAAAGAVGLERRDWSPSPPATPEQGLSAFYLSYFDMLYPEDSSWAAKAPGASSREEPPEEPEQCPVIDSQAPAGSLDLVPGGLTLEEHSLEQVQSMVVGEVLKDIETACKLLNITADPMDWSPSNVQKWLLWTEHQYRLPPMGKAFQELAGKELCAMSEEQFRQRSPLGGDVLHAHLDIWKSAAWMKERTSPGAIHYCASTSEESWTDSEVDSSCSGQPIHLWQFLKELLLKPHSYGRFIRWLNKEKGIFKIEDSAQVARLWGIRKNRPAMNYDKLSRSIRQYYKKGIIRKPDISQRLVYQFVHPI
Method in brief: as §1

ETV7 = target: T10, ETV7 (Homo sapiens, UniProt Q9Y603 1-341)
T10 sequence: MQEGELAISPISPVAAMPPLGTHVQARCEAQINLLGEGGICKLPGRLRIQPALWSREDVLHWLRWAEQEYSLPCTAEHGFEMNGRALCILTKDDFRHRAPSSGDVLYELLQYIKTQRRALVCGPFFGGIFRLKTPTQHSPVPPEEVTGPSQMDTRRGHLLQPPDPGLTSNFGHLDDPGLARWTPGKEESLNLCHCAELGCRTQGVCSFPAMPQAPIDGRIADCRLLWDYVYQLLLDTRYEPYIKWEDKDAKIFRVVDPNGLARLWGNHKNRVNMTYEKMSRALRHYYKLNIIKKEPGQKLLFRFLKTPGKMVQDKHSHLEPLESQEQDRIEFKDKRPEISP
Method in brief: as §1

ELF5 = target: T11, ELF5 (Homo sapiens, UniProt Q9UKW6-2 1-255)
T11 sequence: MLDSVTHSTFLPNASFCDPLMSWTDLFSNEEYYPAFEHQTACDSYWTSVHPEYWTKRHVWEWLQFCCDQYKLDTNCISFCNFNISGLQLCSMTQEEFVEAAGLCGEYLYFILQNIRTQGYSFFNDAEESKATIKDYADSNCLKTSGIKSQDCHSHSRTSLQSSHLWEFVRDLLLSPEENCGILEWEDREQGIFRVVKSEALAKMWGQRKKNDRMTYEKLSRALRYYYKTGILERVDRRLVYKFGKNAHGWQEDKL
Method in brief: as §1

ETV3 = target: T12, ETV3 (Homo sapiens, UniProt P41162-2 1-143)
T12 sequence: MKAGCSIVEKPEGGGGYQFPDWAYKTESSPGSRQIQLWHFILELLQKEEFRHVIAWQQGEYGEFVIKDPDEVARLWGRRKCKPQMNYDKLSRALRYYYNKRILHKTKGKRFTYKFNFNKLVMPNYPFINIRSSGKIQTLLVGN
Method in brief: as §1

ETV6 = ETV6 (Homo sapiens, UniProt P41212 1-452)
Method in brief: as §1

ETV6, sequence (P41212 whole entry): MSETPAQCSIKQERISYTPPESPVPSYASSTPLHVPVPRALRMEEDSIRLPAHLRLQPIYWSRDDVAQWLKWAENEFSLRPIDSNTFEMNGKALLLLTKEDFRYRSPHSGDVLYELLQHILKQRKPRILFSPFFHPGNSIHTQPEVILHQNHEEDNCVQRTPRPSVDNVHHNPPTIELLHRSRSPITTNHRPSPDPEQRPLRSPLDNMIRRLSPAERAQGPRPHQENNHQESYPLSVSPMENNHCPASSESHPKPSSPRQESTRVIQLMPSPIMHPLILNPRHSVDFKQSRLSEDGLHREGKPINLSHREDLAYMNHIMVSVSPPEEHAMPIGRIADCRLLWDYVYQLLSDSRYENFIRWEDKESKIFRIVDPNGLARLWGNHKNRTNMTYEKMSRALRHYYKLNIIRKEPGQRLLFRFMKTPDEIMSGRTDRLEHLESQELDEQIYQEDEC
ETV5, sequence (P41161 whole entry): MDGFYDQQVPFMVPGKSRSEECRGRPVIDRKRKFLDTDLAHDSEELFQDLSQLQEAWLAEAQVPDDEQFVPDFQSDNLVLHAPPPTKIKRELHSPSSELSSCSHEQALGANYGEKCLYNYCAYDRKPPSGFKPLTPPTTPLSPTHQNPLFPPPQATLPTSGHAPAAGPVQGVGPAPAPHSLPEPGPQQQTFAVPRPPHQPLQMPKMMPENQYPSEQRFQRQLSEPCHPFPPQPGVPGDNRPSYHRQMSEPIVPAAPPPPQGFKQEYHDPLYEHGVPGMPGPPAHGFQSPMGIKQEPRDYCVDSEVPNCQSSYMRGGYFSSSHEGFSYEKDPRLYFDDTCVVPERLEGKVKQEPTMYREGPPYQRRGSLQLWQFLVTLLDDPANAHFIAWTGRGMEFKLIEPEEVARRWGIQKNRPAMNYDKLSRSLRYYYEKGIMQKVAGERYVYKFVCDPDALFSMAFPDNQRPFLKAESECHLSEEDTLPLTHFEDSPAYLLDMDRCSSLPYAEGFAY
ELF4, sequence (Q99607 whole entry): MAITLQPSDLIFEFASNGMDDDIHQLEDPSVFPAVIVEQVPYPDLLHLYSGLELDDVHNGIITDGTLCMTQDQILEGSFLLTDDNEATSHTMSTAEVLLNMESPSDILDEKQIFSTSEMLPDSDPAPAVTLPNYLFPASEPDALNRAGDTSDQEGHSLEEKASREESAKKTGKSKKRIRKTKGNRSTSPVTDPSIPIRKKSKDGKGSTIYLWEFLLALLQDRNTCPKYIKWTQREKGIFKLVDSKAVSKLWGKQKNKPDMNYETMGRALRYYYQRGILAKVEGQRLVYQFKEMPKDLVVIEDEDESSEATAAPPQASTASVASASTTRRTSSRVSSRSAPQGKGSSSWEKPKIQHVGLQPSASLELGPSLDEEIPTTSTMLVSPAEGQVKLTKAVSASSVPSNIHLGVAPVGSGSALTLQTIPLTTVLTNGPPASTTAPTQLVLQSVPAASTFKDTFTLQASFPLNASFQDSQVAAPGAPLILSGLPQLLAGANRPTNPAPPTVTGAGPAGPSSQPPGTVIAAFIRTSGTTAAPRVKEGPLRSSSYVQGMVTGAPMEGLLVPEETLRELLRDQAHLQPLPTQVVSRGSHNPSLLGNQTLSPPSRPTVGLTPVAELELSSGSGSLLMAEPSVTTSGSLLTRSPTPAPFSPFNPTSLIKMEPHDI
ETV1, sequence (P50549 whole entry): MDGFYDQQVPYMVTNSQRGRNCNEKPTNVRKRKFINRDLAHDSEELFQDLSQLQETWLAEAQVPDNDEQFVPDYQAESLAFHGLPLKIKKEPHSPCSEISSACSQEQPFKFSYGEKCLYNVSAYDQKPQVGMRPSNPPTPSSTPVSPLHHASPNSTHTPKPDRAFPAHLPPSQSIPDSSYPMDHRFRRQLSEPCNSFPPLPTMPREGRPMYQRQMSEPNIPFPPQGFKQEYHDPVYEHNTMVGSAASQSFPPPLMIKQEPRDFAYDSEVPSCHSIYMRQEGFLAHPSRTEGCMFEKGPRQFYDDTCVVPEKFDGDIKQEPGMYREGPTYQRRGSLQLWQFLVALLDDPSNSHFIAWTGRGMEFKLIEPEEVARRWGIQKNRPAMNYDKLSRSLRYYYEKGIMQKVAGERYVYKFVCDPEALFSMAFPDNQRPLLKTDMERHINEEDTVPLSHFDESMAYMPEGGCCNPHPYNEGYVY

Sequence	binding signal (FEV)	binding signal (ETV5)	binding signal (SPIC)	binding signal (ELF4)	binding signal (ELK4)	binding signal (ETV2)	binding signal (ELF3)	binding signal (ETV1)	binding signal (ERF)	binding signal (ETV3L)	binding signal (ETS2)	binding signal (SPDEF)	binding signal (ETV7)	binding signal (ELF5)	binding signal (ETV3)	binding signal (ETV6)
GCGACC	1.19 fold enrichment (6-mer frequency, TF over GST control)	1.09 fold enrichment (6-mer frequency, TF over GST control)	1.2 fold enrichment (6-mer frequency, TF over GST control)	1.25 fold enrichment (6-mer frequency, TF over GST control)	1.03 fold enrichment (6-mer frequency, TF over GST control)	1.26 fold enrichment (6-mer frequency, TF over GST control)	1.08 fold enrichment (6-mer frequency, TF over GST control)	1.06 fold enrichment (6-mer frequency, TF over GST control)	1.13 fold enrichment (6-mer frequency, TF over GST control)	1.14 fold enrichment (6-mer frequency, TF over GST control)	1.19 fold enrichment (6-mer frequency, TF over GST control)	1.14 fold enrichment (6-mer frequency, TF over GST control)	1.06 fold enrichment (6-mer frequency, TF over GST control)	1.1 fold enrichment (6-mer frequency, TF over GST control)	1.1 fold enrichment (6-mer frequency, TF over GST control)	1.08 fold enrichment (6-mer frequency, TF over GST control)
GATGCA	1.12 fold enrichment (6-mer frequency, TF over GST control)	1.13 fold enrichment (6-mer frequency, TF over GST control)	1.17 fold enrichment (6-mer frequency, TF over GST control)	1.23 fold enrichment (6-mer frequency, TF over GST control)	1.19 fold enrichment (6-mer frequency, TF over GST control)	1 fold enrichment (6-mer frequency, TF over GST control)	1.16 fold enrichment (6-mer frequency, TF over GST control)	1.04 fold enrichment (6-mer frequency, TF over GST control)	1.2 fold enrichment (6-mer frequency, TF over GST control)	1.14 fold enrichment (6-mer frequency, TF over GST control)	1.16 fold enrichment (6-mer frequency, TF over GST control)	1.47 fold enrichment (6-mer frequency, TF over GST control)	1.04 fold enrichment (6-mer frequency, TF over GST control)	1.1 fold enrichment (6-mer frequency, TF over GST control)	1.16 fold enrichment (6-mer frequency, TF over GST control)	1.02 fold enrichment (6-mer frequency, TF over GST control)

From article PMC7862700, “An all-to-all approach to the identification of sequence-specific readers for epigenetic DNA modifications on cytosine”
